Among the data in PubChem BioAssay (NCI) are growth values, retold here.

Holding throughout (assay): NCI-60 one-dose screen, 48 h (100 = growth as untreated, 0 = no growth, -100 = all killed)
Settings in all cases: 10 µM unless noted

In assay [1] the test system is SK-MEL-2 melanoma.
The subject of assay [2] is EKVX NSCLC.
In assay [3] the test system is SN12C renal.
In assay [4] the test system is UO-31 renal.
In assay [5] the test system is TK-10 renal.
Assay [6] has as its system ACHN renal.
In assay [7] the test system is CAKI-1 renal.
Assay [8] relates to A498 renal.
Assay [9] concerns CCRF-CEM leukemia.
The test system of assay [10] is MOLT-4 leukemia.
Assay [11] relates to SR leukemia.
The subject of assay [12] is RPMI-8226 leukemia.
Assay [13] concerns OVCAR-8 ovarian.
Assay [14] has as its system OVCAR-5 ovarian.
Assay [15] relates to OVCAR-4 ovarian.
For assay [16], the system named is SK-OV-3 ovarian.
The subject of assay [17] is IGROV1 ovarian.
Assay [18] deals with OVCAR-3 ovarian.
In assay [19] the test system is HS 578T breast.
Assay [20] has as its system NCI/ADR-RES ovarian.

The panel holds about 83,000 compounds, 20% with a hit somewhere; the sample as a whole holds those more often.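 The test compound was applied at a single concentration to cells in 96-well plates for 48 hours, and percent growth was recorded.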 Unmarked numbers belong to inactive results. The source made the active and inactive calls. The calls were made as follows: active = growth percent below 10; inactive = the rest.

With `COc1cc(-c2ccc3ncnc(N4CCc5ccc(Cl)cc54)c3c2)cnc1Cl`, the growth is 54.2% in [1]; 2.35% (active) in [2]; 26.9% in assay [3]; 5.14% (active) in assay [4]; 29.5% in [5]; 14.1% in [6]. In addition, the growth is 12.9% in assay [7]; -4.48% (active) in assay [8]; 12.2% in assay [9]; 6.74% (active) in [10]; 12.3% in [11]; -4.08% (active) in [12]. Besides, the growth in [13] is 37.1%; in assay [14], 34.7%; in assay [15], 33.3%; in assay [16], 17.4%; in [17], -44.4% (active); in assay [18], 29.2%. In addition, the growth in assay [19] is 23.5%; in assay [20], 26.6%.
Regarding `Cc1nn(-c2ccccc2)c2nc(C)n(C(=O)N/N=C/c3cccc([N+](=O)[O-])c3)c(=O)c12`, the growth in assay [1] was 92.9%; in assay [2] it was 49.3%; in assay [3] it was 94.4%; in assay [4], 81.4%; in [5], 138%; in [6] it was 91%. Moreover, the growth in assay [7] is 90.8%; in assay [8], 136%; in [9], 71.2%; in [10], 79.2%; in assay [11], 98.6%; in assay [12], 94%. The growth in assay [13] is 94.5%; in [14] it was 84.7%; in assay [15], 53.2%; in assay [16] it was 106%; in assay [17], 91.9%; in assay [18] it was 99.8%. Further, the results for the growth in assay [19] and in assay [20] were 91.2% and 93.3%, respectively.
Take `S=C(Nc1ccccc1)Nc1ccc(OCc2nc3ccc(Cl)cc3[nH]2)cc1`: the growth was 91.4% in assay [1]; 67.2% in assay [2]; 78.8% in [3]; 70.3% in assay [4]; 114% in assay [5]; 81.8% in assay [6]. Besides, the growth in [7] was 84.1%; in assay [8], 110%; in assay [9], 54.2%; in assay [10], 52.3%; in assay [11], 25.9%; in assay [12], 66.7%. The growth in assay [13] is 87.7%; in [14], 109%; in assay [15] it was 78.3%; in assay [16] it was 97.1%; in [17] it was 87.9%; in assay [18], 84.9%. The growth in [19] was 92%; in [20] it was 83.7%.
For `O=C(NNC(=O)c1ccc(OCc2nc3ccc(Cl)cc3[nH]2)cc1)Nc1ccc(Cl)c(Cl)c1`, the growth was 72.7% in assay [1]; 91.9% in assay [2]; 76.7% in [3]; 84.7% in [4]; 110% in assay [5]; 106% in assay [6]. The growth in assay [7] is 91.8%; in assay [8], 182%; in [9] it was 88.5%; in assay [10], 94%; in assay [11], 69.3%; in assay [12] it was 102%. For the same molecule, the growth in [13] was 24%; in assay [14], 83.8%; in assay [15], 64.5%; in assay [16], 77.1%; in assay [17], 84.5%; in assay [18] it was 82.7%. Also, the values for the growth in assay [19] and in assay [20] were 81.9% and 94.1%, respectively.
As to `CCc1ccc(SC2c3cc(OC)ccc3Oc3nc(N)c(C#N)c(N)c32)cc1` (stereo not given), the growth in assay [1] is -88.8% (active); in [2] it was -76.2% (active); in [3], 1.31% (active); in assay [4] it was 4.16% (active); in assay [5], -50.1% (active); in [6], 3.73% (active). The growth in assay [7] is -56.5% (active); in [8] it was -87.9% (active); in assay [9], 1.76% (active); in [10], -50.1% (active); in assay [11], -62% (active); in [12] it was -15.6% (active). The growth is 0.0543% (active) in assay [13]; -4.3% (active) in [14]; -13.3% (active) in assay [15]; -23.3% (active) in assay [16]; -69.6% (active) in assay [17]; -48.3% (active) in assay [18]. Also, the growth in [19] is -40.5% (active); in [20], 0.784% (active).
`O=C(Nc1ccc(-c2ccc3c(c2)NC(=O)/C3=C\c2ccc[nH]2)cc1)Nc1ccc(Cl)c(C(F)(F)F)c1`: the growth is 34.2% in [1]; 25.3% in assay [2]; 19.4% in [3]; 36.1% in assay [4]; 42.1% in assay [5]; 37.3% in [6]. The growth in [7] was 39.3%; in assay [8], 39.2%; in assay [9], 27.4%; in [10] it was 9.33% (active); in assay [11], 6.31% (active); in [12], 30.3%. Besides, the growth in [13] is 50.5%; in assay [14] it was 51.2%; in assay [15], 28.9%; in assay [16] it was 68.3%; in assay [17], 61.7%; in assay [18], 29.1%. Besides, the growth in assay [19] is 39%; in assay [20], 51.7%.
With `O=C1Nc2ccc(F)cc2/C1=C/C(=O)c1cc2ccccc2oc1=O`, the growth in assay [1] was 102%; in assay [2], 90.3%; in assay [3], 104%; in [4], 62.1%; in assay [5], 161%; in [6], 62.5%. Moreover, the growth is 88.8% in assay [7]; 128% in [8]; 39.6% in assay [9]; 65% in assay [10]; 42.1% in assay [11]; 78.8% in assay [12]. The growth in assay [13] was 105%; in assay [14], 113%; in assay [15], 89.1%; in assay [16], 88.7%; in assay [17], 105%; in assay [18], 85.9%. Besides, the growth is 101% in assay [19] and 103% in assay [20].
